We go through 7 sequences from the supplement of paper PMC6555819.

Assay in all cases: PBM binding z-score (relative to random genomic background probes); higher = stronger binding; sequences stand for … in GC…GCGATTGACAGCGTAGAATGAAGG
In assay [1] the test system is FXR:RXRa (NR concentration 270 nM, RXRa partner concentration 90 nM). The gist of the method:
(§1)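 Each nuclear receptor dimer, without ligand, was incubated for 1 h on custom Agilent 4×180K protein-binding microarrays. Binding was detected with antibodies against each partner (one per run), and scanned fluorescence was regression-normalized. The binding z-scores are referenced to random human genomic background probes.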

Assay [2] relates to LXRa:RXRa (NR concentration 270 nM, RXRa partner concentration 90 nM). An outline of the steps:
as §1

The test system of assay [3] is LXRa homodimer (NR concentration 270 nM). The gist of the method:
as §1

In assay [4] the test system is LXRb:RXRa (NR concentration 270 nM, RXRa partner concentration 90 nM). The gist of the method:
as §1

For assay [5], the system named is LXRb homodimer (NR concentration 270 nM). An outline of the steps: as §1
In assay [6] the test system is PPARa:RXRa (NR concentration 270 nM, RXRa partner concentration 90 nM). An outline of the steps: as §1
Assay [7] has as its system PPARg:RXRa (NR concentration 180 nM, RXRa partner concentration 90 nM). The gist of the method:
as §1

Assay [8] concerns PPARg:RXRa 270nM:90nM, anti-RXR (NR concentration 270 nM, RXRa partner concentration 90 nM). The gist of the method:
as §1

The subject of assay [9] is PPARg:RXRa 30nM:10nM, anti-RXR (NR concentration 30 nM, RXRa partner concentration 10 nM). The gist of the method:
as §1

Assay [10] relates to PPARg:RXRa 90nM:30nM, anti-RXR (NR concentration 90 nM, RXRa partner concentration 30 nM). An outline of the steps: as §1
In assay [11] the test system is PPARg:RXRa DBDmut IVT, anti-RXR (DBD mutation: RXRa K156A/R161A, NR concentration 270 nM, RXRa partner concentration 90 nM). The gist of the method:
as §1

Assay [12] deals with PPARg:RXRa IVT, anti-PPARg (NR concentration 270 nM, RXRa partner concentration 90 nM). An outline of the steps:
as §1

Assay [13] relates to PPARg DBDmut:RXRa IVT, anti-PPARg (DBD mutation: PPARg1 K132A/R137A, NR concentration 270 nM, RXRa partner concentration 90 nM). An outline of the steps:
as §1

Assay [14] relates to PPARg DBDmut IVT, anti-PPARg (DBD mutation: PPARg1 K132A/R137A, NR concentration 270 nM). The gist of the method: as §1
Assay [15] deals with PPARg homodimer (NR concentration 180 nM). An outline of the steps: as §1
For assay [16], the system named is PXR:RXRa (NR concentration 270 nM, RXRa partner concentration 90 nM). An outline of the steps: as §1
In assay [17] the test system is PXR homodimer (NR concentration 270 nM). An outline of the steps:
as §1

The subject of assay [18] is RARa homodimer (NR concentration 270 nM). An outline of the steps: as §1
Assay [19] concerns RARb:RXRa (NR concentration 270 nM, RXRa partner concentration 90 nM). The gist of the method:
as §1

Assay [20] deals with RARa:RXR (NR concentration 270 nM, RXRa partner concentration 90 nM). The gist of the method:
as §1

On to TAGCCTAGGTCATGGGCCAGTTTACCACGCGAAC, for which the PBM binding z-score in assay [1] is 4.52; in assay [2], 3.85; in assay [3], 0.503; in assay [4] it was 2.26; in [5], -0.093; in [6], 4.37. Also, the PBM binding z-score in assay [7] stood at 3.6; in assay [8], 3.88; in assay [9], 0.612; in assay [10] it was 2.88; in [11] it was 1.76; in [12], 3.27. The PBM binding z-score is -0.261 in [13]; -0.602 in [14]; 1.68 in assay [15]; 2.12 in assay [16]; -0.368 in [17]; -0.379 in assay [18]. The same sequence showed a PBM binding z-score in [19] of 3.82.

As for CAAACTAGGTCAAGAGGTCAAACTCCGCTTCCCG, the PBM binding z-score in assay [1] amounted to 7.36; in assay [2], 6.74; in assay [3], 6.8; in assay [4], 5.98; in assay [5] it was 2.74; in assay [6], 6.77. The PBM binding z-score worked out at 10.1 in assay [7]; 8.55 in assay [8]; 7.7 in assay [9]; 9.09 in assay [10]; 8.21 in [11]; 8.74 in assay [12]. Further, the PBM binding z-score in assay [13] worked out at 4.72; in assay [14], 2.13; in [15] it was 6.57; in [16] it was 6.37; in assay [17], 4.12; in [20], 8.15. The PBM binding z-score in assay [18] came out at 2.88; in assay [19] it was 5.41.

Turning to ACTAACAGGCCAAGGGTCACTCAAGATTAGTCCG, the PBM binding z-score in [1] was 2.89; in [2] it was 3.27; in assay [3], 0.663; in assay [4], 3.06; in [5], 0.292; in assay [6], 4.35. Further, the PBM binding z-score in assay [7] is 6.9; in [8], 6.64; in assay [9], 4.86; in assay [10], 6.91; in assay [11], 0.923; in [12], 3.21. The PBM binding z-score in assay [13] was 0.489; in assay [14] it was -0.189; in assay [15], 3.04; in assay [16] it was 3.56; in assay [17], 0.163; in assay [18], 1.2. The PBM binding z-score in assay [19] amounted to 3.57.

Consider CAAACTAGGTCAAAGGTCAAAGTTGAGCCAACCA, for which the PBM binding z-score was found to be 8.49 in [1]; 7.15 in assay [2]; 5.63 in [3]; 7.42 in assay [4]; 3.19 in [5]; 7.85 in assay [6]. The PBM binding z-score turned out to be 14 in assay [7]; 11.5 in assay [8]; 12.5 in [9]; 13.5 in assay [10]; 8.56 in assay [11]; 9.49 in assay [12]. Moreover, the PBM binding z-score amounted to 2.5 in assay [13]; 3.77 in [14]; 3.75 in [15]; 7.31 in assay [16]; 1.83 in [17]; 2.12 in [18]. In addition, the PBM binding z-score in [19] came out at 5.96.

For CCTACGGGGCCAAAGGTCATTGATTCCAATGCTC, the PBM binding z-score was found to be 5.67 in [1]; 5.59 in assay [2]; 4.4 in [3]; 5.16 in assay [4]; 0.715 in assay [5]; 6.04 in assay [6]. The PBM binding z-score is 11 in assay [7]; 9.49 in assay [8]; 8.43 in assay [9]; 11.1 in [10]; 1.49 in assay [11]; 5.33 in assay [12]. Also, the PBM binding z-score is -0.65 in [13]; -0.159 in assay [14]; 5.46 in assay [15]; 6.24 in [16]; 2.59 in assay [17]; 2.51 in assay [18]. The sequence also displayed a PBM binding z-score in assay [19] of 4.72.

For the sequence AGTAGCAGGCCAAGGGTCACTCAAGATTAGTCCG, the PBM binding z-score was 2.36 in assay [1]; 2.53 in [2]; 0.22 in [3]; 2.8 in assay [4]; -0.43 in assay [5]; 4.63 in assay [6]. The PBM binding z-score came out at 7.54 in assay [7]; 7.15 in assay [8]; 6.3 in assay [9]; 7.51 in assay [10]; 0.462 in assay [11]; 3.88 in assay [12]. Besides, the PBM binding z-score in [13] is -0.464; in [14], -0.976; in assay [15], 1.7; in [16], 3.19; in assay [17], -0.0466; in assay [20], 4.3. Further, the PBM binding z-score in assay [18] came to 0.186; in [19], 3.65.

Consider ATCGAAAGGTCGACGAGTTGAGTATACACCGTTT, for which the PBM binding z-score in assay [1] is 3.68; in assay [2], 3.25; in [3], 0.0436; in assay [4], 2.75; in assay [5] it was 0.676; in assay [6] it was 3.98. For the same sequence, the PBM binding z-score in [7] stood at 2.27; in assay [8], 2.77; in [9], 1.17; in assay [10] it was 1.91; in assay [11] it was 0.59; in assay [12], 1.57. The PBM binding z-score was determined as 1.03 in assay [13]; 0.857 in [14]; 1.26 in [15]; 3.23 in assay [16]; 1.84 in assay [17]; 0.451 in [18]. Also, in [19], the PBM binding z-score worked out at 3.7.
